Bioassay records deposited in PubChem by National Center for Advancing Translational Sciences (NCATS).
Rows were chosen to be rich in hits. Some 2.2% of all compounds tested hit in one or more screens of this group.
GLP1R inv ag = qHTS of GLP-1 Receptor Inverse Agonists (Inhibition Mode); Potency, µM (highest dose often 38.3 µM), for inactives: top-dose activity change, negative = inhibition, actives largely listed as inhibitors; hit rate 1.6% among 410,000; Glucagon-like peptide 1 receptor (Homo sapiens), P43220; AID 624417, 2012; HEK293 GLP-1R CRE-luciferase, luminescence, 24 h; GLP-1R form is constitutively active; further: potency means the concentration at half of the fitted maximal effect; on the % scale 0 is the no-effect control and ±100 the full control effect; nearly all actives have a fitted effect of over 55% in size
Target sequence (P43220 whole entry, looked up): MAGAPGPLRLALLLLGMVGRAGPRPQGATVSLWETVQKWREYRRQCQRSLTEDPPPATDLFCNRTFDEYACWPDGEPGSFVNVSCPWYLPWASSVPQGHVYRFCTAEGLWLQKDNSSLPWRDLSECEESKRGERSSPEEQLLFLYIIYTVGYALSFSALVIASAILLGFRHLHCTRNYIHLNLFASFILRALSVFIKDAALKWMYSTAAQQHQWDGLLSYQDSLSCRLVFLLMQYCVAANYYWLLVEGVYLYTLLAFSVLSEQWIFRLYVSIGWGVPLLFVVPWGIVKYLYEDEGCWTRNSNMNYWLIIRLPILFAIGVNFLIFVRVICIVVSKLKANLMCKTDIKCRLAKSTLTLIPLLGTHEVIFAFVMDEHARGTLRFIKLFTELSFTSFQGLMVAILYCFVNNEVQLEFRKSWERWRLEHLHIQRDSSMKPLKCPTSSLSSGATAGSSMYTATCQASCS
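GLP-1R inverse agonism mode: basal reporter luminescence in engineered HEK293 cells measured after one day of compound exposure at 37 deg C, with a 12 min room-temperature detection step.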
MmCpn inh = Inhibitors of TCP-1 ring complex (TRiC) of Methanococcus maripaludis (MmCpn): qHTS; Chaperonin Mm-Cpn (Methanococcus maripaludis); AID 504842, 2011; purified Mm-Cpn ATPase, ADP Transcreener TR-FRET; hit rate 0.031% among 330,000; Potency, µM (series often up to 76.9 µM), inactives show at the top dose activity, negative = inhibition, most hits filed as inhibitors; further: potency means the concentration at half of the fitted maximal effect; on the % scale 0 is the no-effect control and ±100 the full control effect; nearly all actives have a fitted effect of over 80% in size
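Eu-cryptate anti-ADP/ADP-d2 competition gives a ratio inversely related to ADP. Enzyme at 25 nM was pre-exposed to compound for 10 min, then given 10 uM ATP for 30 min, 37°C throughout.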
GLP1R ag = qHTS of GLP-1 Receptor Agonists; Glucagon-like peptide 1 receptor (Homo sapiens), P43220; HEK293 GLP-1R CRE-luciferase, luminescence, 4-6 h; cells express a hypersensitive GLP-1R form; Potency, µM (titrated, usually from 45.6 µM), for inactives: top-dose activation, usual class: activators; hit rate 0.007% among 380,000; further: potency means the concentration at half of the fitted maximal effect; % of control where 0% means no effect
CCT chaperon mod = High-Throughput Screening for Modulators of Cytosolic Chaperonin Activity. hit rate 0.3% among 360,000. activity change, % (no concentration beside the values), hits read low. purified chaperonin ATPase assay, HTRF ADP detection, 30 min; in the data active means activity change below about -30%; further: on the % scale 0 is the no-effect control and ±100 the full control effect
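We incubate TRiC, 40 or 20 nM final, with library compounds at 76 uM and 10 uM ATP for 30 min at 37 °C. ADP formed is detected with Transcreener HTRF reagents after 30 min at room temperature.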
uPA generation = qHTS for Inhibitors of Cell Surface uPA Generation; hit rate 0.31% among 330,000; Potency, µM (highest dose often 38.3 µM), for inactives: at the top dose activity change, negative = inhibition, usual class: inhibitors; cell surface uPA generation assay, qHTS; AID 540303, 2011; active means well fitted inhibition curve with a large enough effect; inconclusive means small, poorly fitted or top-dose-only effect; inactive means no such curve, though single readings can be large or run the other way; tested in mouse RAW 264.7 cells; further: potency means the concentration at half of the fitted maximal effect; on the % scale 0 is the no-effect control and ±100 the full control effect; nearly all actives have a fitted effect of over 55% in size
GLP1R cytotox = qHTS of GLP-1 Receptor Inverse Agonists: Cytotox Screen. Potency, µM (doses to about 38.3 µM), for inactives: at the highest dose activity change, negative = inhibition, hits mostly inhibitors. hit rate 0.13% among 410,000. HEK293 cAMP-luciferase reporter cells, luminescence, 24 h. AID 624418, 2012;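 further: loss of luciferase light is scored as toxicity; potency means the concentration at half of the fitted maximal effect; on the % scale 0 is the no-effect control and ±100 the full control effect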
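To flag toxic compounds, the library was rerun on cells for 24 hr at 37 deg C and 5% CO2. Viability-linked luminescence was captured 12 min after adding luciferase detection reagent.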
The depositor's hits bear a star; ? = inconclusive; . = no result given. Unless noted, the call rests on the fitted dose curve; in most records, active means well fitted curve in the direction sought with a large enough effect; inconclusive means small, poorly fitted or top-dose-only effect, or another doubt; inactive means no such curve, though single readings can be large; an effect the other way counts as inactive or inconclusive.

SMILES	GLP1R inv ag	MmCpn inh	GLP1R ag	CCT chaperon mod	uPA generation	GLP1R cytotox
COc1ccc(CN(Cc2ccco2)c2cnc(S(C)(=O)=O)nc2C(=O)Nc2ccc(F)cc2)cc1	?	.	.	.	.	-8%
COc1cc(Nc2nc(SCc3cccc(Cl)c3)nc3ccccc23)cc(OC)c1	?	.	.	.	.	-7%
COc1cccc(CN(C)C(=O)CCN(c2ccccc2)S(=O)(=O)c2ccc(C)cc2)c1OC	8.9µM*	2%	16%	-2	-3%	-11%
O=C(Cn1cccc1C(=O)c1ccccc1)NCc1cccnc1	7%	1%	-11%	1	7%	0%
O=S(=O)(Nc1cccc2c1CCCC2)c1cccc(C(F)(F)F)c1	10µM*	1%	6%	0	-2%	-4%
CC(C)(C)OC(=O)N(Cc1ccccc1)Cc1ccccc1OCc1ccc(NC(=O)C2CCC2)cc1	2.8µM*	.	-2%	-3	?	-18%
COc1ccccc1N1CCN(C(=O)c2cnc(N3CCCCC3)c3ccccc23)CC1	3.5µM*	.	.	.	.	?
CCc1ccccc1NC(=O)Cn1nnc(C(=O)NCc2cccc(OC)c2)c1N	?	2%	3%	-3	4µM*	-15%
Cc1ccc([C@H]2C(C(=O)O)=CC[C@@H](c3ccc(Cl)c(Cl)c3)N2S(=O)(=O)c2ccc(C)cc2)cc1	10µM*	0%	-2%	-1	-4%	-11%
S=C1NC[C@H](CC2CCCCC2)N1CC1CCCCC1	4.5µM*	.	1%	-1	-4%	5.6µM*
O=C(Nc1ccc(F)cc1)c1ccccc1Oc1ccc(C(F)(F)F)cc1[N+](=O)[O-]	10µM*	-5%	-12%	1	5%	?
O=C(Nc1ccc(F)c(Cl)c1)N1CCN(C(=O)c2nsc3ccccc23)CC1	-22%	.	.	.	.	-6%
Cc1cccc(NCc2nnc3n2CCCCC3)c1C	3%	.	8%	.	.	2%
CC(C)(C)c1ccc(C2CC2C(=O)N/N=C\c2ccc[nH]2)cc1 (stereo not drawn)	1.1µM*	1%	11%	4	-18%	?
Cc1ccc(NC(=O)c2cccnc2)c([N+](=O)[O-])c1	-11%	-14%	-2%	0	3.5µM*	-22%
Cc1cccc(N2CCN(C(=O)c3sc4nc5n(c(=O)c4c3C)CCC5)CC2C)c1 (stereo not drawn)	2%	.	.	.	.	5%
CC(=O)Nc1ccc(S(=O)(=O)N2c3ccc(F)cc3CCC2C)cc1 (stereo not drawn)	?	.	12%	-2	4.5µM*	?
COc1ccc(-c2cc(C3CCN(CC(O)C(F)(F)F)CC3)[nH]n2)cc1 (stereo not drawn)	-23%	1%	-5%	-2	16%	11%
NC(=S)N/N=C1\CC(c2ccc3c(c2)OCCCO3)Oc2ccc(F)cc21 (stereo not drawn)	13µM*	-4%	24%	0	-3%	?
CSc1cccc(NC(=O)C(=O)NCc2ccccc2)c1	7%	1%	5%	1	2%	-3%
O=c1c2oc3ccccc3c2n(Cc2ccc(Cl)cc2)c(=O)n1Cc1ccco1	2%	.	.	.	.	-17%
COc1ccccc1N1CCN(C(=O)c2cnc(N3CCOCC3)c3ccccc23)CC1	?	.	.	.	.	-16%
O=C(NC(=O)N1CCN(c2cccc(Cl)c2)CC1)c1ccccc1	-8%	1%	-7%	1	-18%	-4%
COc1cccc(N2CCN(C(=O)CCc3nnc4ccc(N5CCOCC5)nn34)CC2)c1	18%	-2%	-3%	1	8%	-4%
Cc1ccc(C(C(=O)NC2CCCC2)N(C(=O)Cc2cccs2)c2ccc(C)c(C)c2)o1 (stereo not drawn)	10µM*	-1%	3%	1	-23%	-28%
SMILES	GLP1R inv ag	MmCpn inh	GLP1R ag	CCT chaperon mod	uPA generation	GLP1R cytotox
O=C(COc1ccc(F)cc1)Nc1ccccc1C(=O)OCc1cc(=O)n2ccsc2n1	0%	.	.	.	.	1%
COc1cc(OC)nc(Oc2ccccc2/C=N/O)n1	15%	.	-8%	1	-19%	1%
CCCCn1c(=O)c2oc3ccccc3c2n(CC(=O)Nc2cc(C)ccc2C)c1=O	-6%	.	.	.	.	0%
Nc1nc2ccccc2n1C(=O)c1ccccc1	?	-17%	-7%	2	2.8µM*	-10%
COc1ccc(C(NC(C)=O)c2cc(Cl)c3cccnc3c2O)cc1 (stereo not drawn)	?	-5%	-2%	1	6.3µM*	?
Cc1cccc(OCC(=O)Nc2ccccc2C(F)(F)F)c1	-2%	1%	8%	-1	6%	8%
Cc1ccc(N2Cc3ccccc3C2=O)cc1	?	0%	0%	0	8.9µM*	11%
CC(C)c1cc2c(cc1S(=O)(=O)O)[C@@]1(C)CCC[C@@](C)(C(=O)O)[C@@H]1CC2	.	.	-5%	.	.	.
C[C@]12c3[nH]c4ccccc4c3CCN1C(=O)C(CC(=O)NCc1ccco1)C[C@@H]2C(=O)N1CCOCC1 (stereo partly drawn)	-1%	2%	1%	1	?	-6%
CCCOc1cccc(C(=O)Nc2ccc3c(c2)OCCO3)c1	?	2%	-4%	-1	10µM*	8%
Cc1cccc2c1OCC/C2=N\NC(=O)COc1ccccc1	0%	1%	0%	-32*	.	0%
CC1CCCN(Cc2nc(Cc3ccccc3Cl)no2)C1 (stereo not drawn)	10µM*	-1%	13%	0	2%	1%
CC[C@]12c3[nH]c4cc(-c5ccco5)ccc4c3CCN1C(=O)[C@@H](CC(=O)NCCC1=CCCCC1)C[C@@H]2C(=O)N1CCN(C(=O)c2ccco2)CC1	7.9µM*	?	1%	2	-5%	-22%
O=C1N/C(=C/c2ccc(N3CCOCC3)o2)C(=O)N1c1cccc(Cl)c1	5%	2%	5%	0	4µM*	15%
CCC(=O)NC(c1cc(Cl)c2cccnc2c1O)C(C)C (stereo not drawn)	.	1%	7%	.	?	.
O=C(Cn1cccc1C(=O)c1ccccc1)NCCCc1ccccc1	?	2%	2%	-3	3%	-6%
CCCSc1cc(N2CCCC2)nc(-c2ccccc2)n1	0%	?	-4%	2	3%	18%
O=C(CSc1nc(-c2ccccc2)no1)N1CCCCC1	10%	.	.	.	.	-1%
